Consider 16 compounds from ChEMBL document CHEMBL1961873, “Compounds: GSK PKIS; Assays: Nanosyn kinase panel” (2012).

Assay [1] has as its target Fibroblast growth factor receptor 4 (Homo sapiens) (UniProt P22455). Conditions: at 1 µM.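 Further: reported figure is the averaged percent inhibition of FGFR4, from the GSK PKIS kinase screening panel.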
In assay [2] the target is Tyrosine-protein kinase Fgr (Homo sapiens) (UniProt P09769). Conditions: at 0.1 µM.
Assay [3] shares this target. Conditions: at 1 µM.
The target in assay [4] is Vascular endothelial growth factor receptor 1 (Homo sapiens) (UniProt P17948). Conditions: at 0.1 µM.
Sequence of Vascular endothelial growth factor receptor 1 (Homo sapiens) (P17948 whole entry): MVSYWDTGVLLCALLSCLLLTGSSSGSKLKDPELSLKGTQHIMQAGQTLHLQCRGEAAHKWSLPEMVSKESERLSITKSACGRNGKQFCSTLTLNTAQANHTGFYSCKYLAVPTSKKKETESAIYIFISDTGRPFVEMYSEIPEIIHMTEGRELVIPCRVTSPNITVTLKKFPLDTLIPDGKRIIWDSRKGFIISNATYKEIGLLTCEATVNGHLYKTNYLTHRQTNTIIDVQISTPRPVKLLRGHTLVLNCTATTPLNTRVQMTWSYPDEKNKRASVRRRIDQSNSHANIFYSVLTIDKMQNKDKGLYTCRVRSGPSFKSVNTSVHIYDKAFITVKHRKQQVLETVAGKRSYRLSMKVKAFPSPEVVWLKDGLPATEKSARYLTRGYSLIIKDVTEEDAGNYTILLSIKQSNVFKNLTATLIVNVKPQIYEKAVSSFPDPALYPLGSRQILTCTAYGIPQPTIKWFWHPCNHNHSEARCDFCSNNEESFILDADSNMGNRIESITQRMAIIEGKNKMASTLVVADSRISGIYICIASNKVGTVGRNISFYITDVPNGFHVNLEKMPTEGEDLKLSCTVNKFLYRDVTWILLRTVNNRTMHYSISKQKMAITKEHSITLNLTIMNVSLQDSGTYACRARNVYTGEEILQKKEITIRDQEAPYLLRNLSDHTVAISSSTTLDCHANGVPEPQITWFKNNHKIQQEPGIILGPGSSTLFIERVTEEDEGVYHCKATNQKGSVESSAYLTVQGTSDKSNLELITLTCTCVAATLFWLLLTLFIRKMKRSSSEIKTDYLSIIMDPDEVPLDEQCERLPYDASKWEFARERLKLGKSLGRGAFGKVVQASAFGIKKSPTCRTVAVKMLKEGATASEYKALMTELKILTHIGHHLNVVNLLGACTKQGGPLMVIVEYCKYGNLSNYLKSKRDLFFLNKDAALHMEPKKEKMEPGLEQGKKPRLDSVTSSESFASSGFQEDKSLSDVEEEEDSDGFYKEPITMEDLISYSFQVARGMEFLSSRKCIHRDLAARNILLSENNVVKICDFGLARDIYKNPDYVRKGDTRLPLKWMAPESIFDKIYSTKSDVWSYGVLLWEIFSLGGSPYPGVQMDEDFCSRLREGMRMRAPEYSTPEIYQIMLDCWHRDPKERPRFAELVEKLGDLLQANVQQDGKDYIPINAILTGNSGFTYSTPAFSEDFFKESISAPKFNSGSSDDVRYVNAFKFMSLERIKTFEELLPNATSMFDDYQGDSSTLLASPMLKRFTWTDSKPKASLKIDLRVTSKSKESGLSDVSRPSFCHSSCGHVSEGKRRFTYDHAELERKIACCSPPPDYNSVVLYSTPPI
For assay [5] the target is unchanged. Conditions: at 1 µM.
The target of assay [6] is Receptor-type tyrosine-protein kinase FLT3 (Homo sapiens) (UniProt P36888). Conditions: at 0.1 µM.
Assay [7] shares this target. Particulars: at 1 µM.
Assay [8] has as its system T1, Receptor-type tyrosine-protein kinase FLT3 (Homo sapiens), P36888 [D835Y].
T1 sequence (whole entry): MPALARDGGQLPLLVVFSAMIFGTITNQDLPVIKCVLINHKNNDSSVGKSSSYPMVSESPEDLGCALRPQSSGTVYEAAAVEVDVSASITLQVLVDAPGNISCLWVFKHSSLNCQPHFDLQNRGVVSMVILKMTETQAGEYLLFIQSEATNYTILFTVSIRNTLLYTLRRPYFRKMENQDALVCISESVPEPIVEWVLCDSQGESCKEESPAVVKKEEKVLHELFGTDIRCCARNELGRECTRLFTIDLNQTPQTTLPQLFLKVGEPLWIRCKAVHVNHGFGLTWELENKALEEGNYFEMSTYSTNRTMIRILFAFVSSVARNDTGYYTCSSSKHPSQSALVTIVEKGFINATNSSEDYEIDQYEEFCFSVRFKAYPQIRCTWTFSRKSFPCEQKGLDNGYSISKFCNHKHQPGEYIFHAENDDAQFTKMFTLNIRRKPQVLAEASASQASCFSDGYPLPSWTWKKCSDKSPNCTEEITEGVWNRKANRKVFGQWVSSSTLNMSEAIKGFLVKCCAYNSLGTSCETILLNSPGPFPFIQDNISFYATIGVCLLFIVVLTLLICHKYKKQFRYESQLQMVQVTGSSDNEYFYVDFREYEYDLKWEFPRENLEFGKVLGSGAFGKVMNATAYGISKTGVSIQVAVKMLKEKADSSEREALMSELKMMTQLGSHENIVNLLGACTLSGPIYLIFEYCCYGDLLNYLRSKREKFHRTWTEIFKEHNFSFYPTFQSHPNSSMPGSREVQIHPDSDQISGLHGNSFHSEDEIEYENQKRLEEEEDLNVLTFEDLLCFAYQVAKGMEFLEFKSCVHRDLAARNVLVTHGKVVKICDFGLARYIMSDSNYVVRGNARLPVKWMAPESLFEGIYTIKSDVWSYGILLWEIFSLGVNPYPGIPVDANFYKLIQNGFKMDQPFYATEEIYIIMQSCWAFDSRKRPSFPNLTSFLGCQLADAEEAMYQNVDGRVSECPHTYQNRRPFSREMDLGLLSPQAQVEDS
Conditions: at 0.1 µM.

Assay [9] has as its target Non-receptor tyrosine-protein kinase TYK2 (Homo sapiens) (UniProt P29597). Conditions: at 1 µM.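 Further: values are mean percent inhibition of TYK2 kinase.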
Assay [10] addresses T2, Tyrosine-protein kinase receptor TYRO3 (Homo sapiens) (UniProt Q06418).
T2 sequence (whole entry): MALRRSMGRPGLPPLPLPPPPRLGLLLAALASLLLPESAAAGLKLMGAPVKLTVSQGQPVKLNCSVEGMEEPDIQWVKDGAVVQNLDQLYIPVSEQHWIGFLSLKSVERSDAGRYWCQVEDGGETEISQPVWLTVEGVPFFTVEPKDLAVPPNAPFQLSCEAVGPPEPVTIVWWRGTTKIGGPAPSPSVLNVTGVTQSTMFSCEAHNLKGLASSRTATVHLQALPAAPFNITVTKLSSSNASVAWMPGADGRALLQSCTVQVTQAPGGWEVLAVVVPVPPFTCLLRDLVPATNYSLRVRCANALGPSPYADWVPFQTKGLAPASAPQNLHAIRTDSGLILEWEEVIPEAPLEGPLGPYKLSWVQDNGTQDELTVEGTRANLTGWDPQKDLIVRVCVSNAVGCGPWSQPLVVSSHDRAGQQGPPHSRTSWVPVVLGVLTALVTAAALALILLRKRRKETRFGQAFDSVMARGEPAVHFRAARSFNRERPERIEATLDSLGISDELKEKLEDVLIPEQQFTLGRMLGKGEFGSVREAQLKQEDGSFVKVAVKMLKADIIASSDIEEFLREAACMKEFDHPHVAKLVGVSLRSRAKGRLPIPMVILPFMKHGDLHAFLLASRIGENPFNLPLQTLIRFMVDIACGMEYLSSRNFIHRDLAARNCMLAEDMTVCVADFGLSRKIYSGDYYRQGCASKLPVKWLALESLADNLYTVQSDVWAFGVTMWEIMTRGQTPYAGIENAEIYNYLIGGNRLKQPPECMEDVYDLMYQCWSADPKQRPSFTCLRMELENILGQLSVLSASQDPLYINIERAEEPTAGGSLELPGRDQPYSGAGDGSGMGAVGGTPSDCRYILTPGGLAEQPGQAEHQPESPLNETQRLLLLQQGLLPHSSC
Particulars: at 0.1 µM.

“And” between values parts separate entries of the source, which are not always exact repeats. Equal entries are not always repeated.

Sequence of Tyrosine-protein kinase Fgr (Homo sapiens) (P09769 2-529 limits assumed): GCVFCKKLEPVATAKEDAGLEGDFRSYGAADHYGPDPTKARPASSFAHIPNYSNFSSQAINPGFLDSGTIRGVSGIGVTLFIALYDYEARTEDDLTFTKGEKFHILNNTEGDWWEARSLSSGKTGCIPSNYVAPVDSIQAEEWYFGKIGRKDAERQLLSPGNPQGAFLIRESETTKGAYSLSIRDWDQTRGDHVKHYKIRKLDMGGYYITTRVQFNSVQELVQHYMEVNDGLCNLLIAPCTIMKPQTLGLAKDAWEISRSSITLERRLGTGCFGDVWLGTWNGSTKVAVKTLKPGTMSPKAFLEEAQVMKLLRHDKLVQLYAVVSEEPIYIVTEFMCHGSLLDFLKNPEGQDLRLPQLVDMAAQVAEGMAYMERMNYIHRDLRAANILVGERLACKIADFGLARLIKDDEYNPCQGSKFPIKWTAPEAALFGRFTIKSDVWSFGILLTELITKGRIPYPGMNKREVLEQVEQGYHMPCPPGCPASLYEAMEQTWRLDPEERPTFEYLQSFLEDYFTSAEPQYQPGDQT
Sequence of Non-receptor tyrosine-protein kinase TYK2 (Homo sapiens) (P29597 whole entry): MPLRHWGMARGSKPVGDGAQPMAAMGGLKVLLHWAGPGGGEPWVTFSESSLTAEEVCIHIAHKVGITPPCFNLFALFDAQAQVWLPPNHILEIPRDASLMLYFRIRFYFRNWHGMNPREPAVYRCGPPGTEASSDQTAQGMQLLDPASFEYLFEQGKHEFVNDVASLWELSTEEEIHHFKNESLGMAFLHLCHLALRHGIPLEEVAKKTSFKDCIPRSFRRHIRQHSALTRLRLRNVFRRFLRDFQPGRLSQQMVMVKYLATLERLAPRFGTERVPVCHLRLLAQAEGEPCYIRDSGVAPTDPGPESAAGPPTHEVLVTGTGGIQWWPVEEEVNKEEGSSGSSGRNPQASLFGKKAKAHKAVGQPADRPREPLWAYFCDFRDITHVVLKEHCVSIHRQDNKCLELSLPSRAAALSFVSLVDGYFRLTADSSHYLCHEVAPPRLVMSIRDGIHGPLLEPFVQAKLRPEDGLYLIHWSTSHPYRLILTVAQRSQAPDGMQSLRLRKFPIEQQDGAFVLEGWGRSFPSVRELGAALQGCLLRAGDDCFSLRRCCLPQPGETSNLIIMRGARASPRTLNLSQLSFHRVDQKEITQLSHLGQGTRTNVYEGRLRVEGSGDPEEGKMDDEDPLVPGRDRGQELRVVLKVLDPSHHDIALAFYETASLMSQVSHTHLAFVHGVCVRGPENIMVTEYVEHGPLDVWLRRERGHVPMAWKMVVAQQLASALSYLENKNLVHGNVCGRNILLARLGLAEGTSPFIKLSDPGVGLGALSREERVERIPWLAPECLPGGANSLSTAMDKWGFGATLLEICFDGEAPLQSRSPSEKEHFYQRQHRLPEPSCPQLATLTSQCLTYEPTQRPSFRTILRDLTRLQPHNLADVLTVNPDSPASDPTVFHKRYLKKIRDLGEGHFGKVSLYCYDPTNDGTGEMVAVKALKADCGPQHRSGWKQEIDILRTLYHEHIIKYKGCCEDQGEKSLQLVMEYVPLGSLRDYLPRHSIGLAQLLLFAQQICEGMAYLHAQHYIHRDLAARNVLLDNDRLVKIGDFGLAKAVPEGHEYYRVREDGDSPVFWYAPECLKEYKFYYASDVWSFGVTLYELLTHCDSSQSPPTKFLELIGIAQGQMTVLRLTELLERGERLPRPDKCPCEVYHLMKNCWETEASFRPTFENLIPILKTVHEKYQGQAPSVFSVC
Sequence of Fibroblast growth factor receptor 4 (Homo sapiens) (P22455 22-802 limits assumed): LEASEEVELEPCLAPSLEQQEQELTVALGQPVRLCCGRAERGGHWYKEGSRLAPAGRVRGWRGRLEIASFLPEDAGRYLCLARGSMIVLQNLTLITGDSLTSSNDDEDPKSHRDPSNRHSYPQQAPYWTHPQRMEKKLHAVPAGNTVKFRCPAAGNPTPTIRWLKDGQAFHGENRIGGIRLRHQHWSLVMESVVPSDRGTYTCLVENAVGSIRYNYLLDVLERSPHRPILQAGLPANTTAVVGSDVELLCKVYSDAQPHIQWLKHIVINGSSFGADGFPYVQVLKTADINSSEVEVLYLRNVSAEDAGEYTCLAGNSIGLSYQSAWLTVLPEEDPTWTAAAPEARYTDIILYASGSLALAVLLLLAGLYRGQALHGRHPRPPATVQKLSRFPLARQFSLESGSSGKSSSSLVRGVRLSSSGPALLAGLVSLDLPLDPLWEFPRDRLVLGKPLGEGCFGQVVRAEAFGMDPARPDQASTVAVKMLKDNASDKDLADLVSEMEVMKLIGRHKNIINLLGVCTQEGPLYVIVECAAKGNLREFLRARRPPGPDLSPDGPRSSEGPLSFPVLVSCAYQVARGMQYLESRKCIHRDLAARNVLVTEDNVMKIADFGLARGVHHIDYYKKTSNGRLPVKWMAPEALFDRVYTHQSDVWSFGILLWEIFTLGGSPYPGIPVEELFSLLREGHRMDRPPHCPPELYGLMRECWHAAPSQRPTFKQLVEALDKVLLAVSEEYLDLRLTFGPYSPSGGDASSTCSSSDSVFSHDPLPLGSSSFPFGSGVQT

On to `Cc1ccc(-c2cc3c(NC(=O)C4CC4)ncnc3o2)cc1`, for which the inhibition (usually the relative decrease from the control value, in per cent) is 1.04% in [1]; 2.06% in assay [2]; 13.3% in [3]; 2.75% in assay [4]; 3.26% in assay [5]; 2.89% in assay [6]. For the same compound, the inhibition is 3.69% in assay [7], 0.76% in [8], -1.62% in [9] and 9.35% in [10].
As to `CN(C)CCNC(=O)Nc1ccc(N(C)c2ccnc(Nc3ccc(CS(C)(=O)=O)cc3)n2)cc1`, the inhibition worked out at 2.84% in [1]; 1.07% in [2]; 9.57% in assay [3]; 4.18% in [4]; 8.87% in assay [5]; 16% in [6]. Further, the inhibition is 58.6% in [7], -5.17% in assay [8], -3.31% in [9] and 2.66% in assay [10].
As to `NC(=O)c1ccc2c(-c3ccnc(NCCCO)n3)c(-c3ccc(F)cc3)nn2c1`, the inhibition is 1.22% in [1]; 3.07% in assay [2]; 12.1% in assay [3]; 3.74% in [4]; 3.53% in [5]; 4.12% in [6]. The inhibition in assay [7] was 5.06%; in [8] it was 2.33%; in [9], -5.12%; in assay [10], 3.03%.
For `CNC(=O)c1sc(-n2cnc3cc(OC)c(OC)cc32)cc1OCc1ccccc1C(F)(F)F`, the inhibition stood at 1.34% in [1]; 4.08% in assay [2]; 10.1% in assay [3]; 1.22% in [4]; 0.98% in assay [5]; 2.13% in [6]. Further, the inhibition in [7] was 3.19%; in assay [8] it was -3.62%; in assay [9], -3.45%; in [10], 1.67%.
Turning to `Nc1nonc1-c1nc2cnccc2n1C1CC1`, the inhibition in assay [1] is 0.52% and -2.65%; in assay [2] it was 1.63% and 3.54%; in [3], 4.78% and 2.49%; in assay [4], 2.44% and 2.46%; in assay [5], 7.3% and 7.59%; in assay [6], -0.66% and 0.33%. For the same compound, the inhibition is 4.5% and 3.82% in assay [7]; 2.73% and -0.79% in assay [8]; -1.02% and -1.56% in [9]; 1.66% and 1.58% in [10].
In the case of `CC1(C)CC(n2cnc(-c3ccc(F)cc3)c2-c2ccnc(N)n2)CC(C)(C)N1`, the inhibition in [1] was found to be 2.01%; in [2], 0.26%; in [3], 3.54%; in assay [4] it was 1.16%; in assay [5], 1.59%; in assay [6], 0.9%. In addition, the inhibition in assay [7] was -0.24%; in [8], 2.51%; in [9] it was 0.03%; in assay [10], 0.59%.
Regarding `CNC(=O)c1cncc(/C=C/c2ccccc2C)c1`, the inhibition in assay [1] was -0.62%; in assay [2], 5.41%; in assay [3] it was 9.23%; in [4], 1.31%; in [5], 0.49%; in assay [6], 1.85%. Moreover, the inhibition in [7] is 1.3%; in assay [8], -2.2%; in assay [9] it was -3.23%; in assay [10] it was 3.13%.
Regarding `COc1ccccc1-c1cc(/C=C2\C(=O)Nc3ncc(Br)cc32)cc(Br)c1O`, the inhibition was 1.97% in [1]; 2.7% in [2]; 11.6% in [3]; 3.32% in assay [4]; 4.73% in assay [5]; 4.36% in [6]. Further, the inhibition in assay [7] was 6.62%; in assay [8], -5.55%; in [9], -1.22%; in [10], 7.47%.
For the compound `c1ccc(-c2n[nH]cc2-c2ccnc(-c3ccc(OCCn4ccnc4)cc3)c2)nc1`, the inhibition in assay [1] was 4.5%; in [2] it was 0.78%; in assay [3], 2.78%; in assay [4] it was 5.66%; in [5], 29.5%; in [6], -0.04%. Moreover, the inhibition was 2.15% in [7], 2.71% in assay [8], -0.27% in [9] and 1.13% in assay [10].
As for `CCS(=O)(=O)c1ccc(OC)c(Nc2ncc(-c3cccc(F)c3)o2)c1`, the inhibition in [1] was 17.6%; in [2], 40.2%; in [3], 76.2%; in assay [4] it was 14.2%; in assay [5], 55.3%; in assay [6] it was 23.3%. In addition, the inhibition is 74.5% in assay [7], 17.6% in [8], -2.12% in [9] and 6.63% in [10].
As to `COC(=O)Nc1nc2cc(Oc3ccc(NC(=O)Nc4ccccc4)cc3)ccc2[nH]1`, the inhibition in assay [1] was -0.59%; in assay [2], 4.41%; in assay [3] it was 3.18%; in [4], 16.5%; in assay [5], 22.1%; in [6], 5.43%. Further, the inhibition in assay [7] is 14.2%; in assay [8] it was -4.53%; in [9], -1.49%; in [10], 1.8%.
In the case of `CCn1c(-c2nonc2N)nc2cncc(C(=O)NCCNC)c21`, the inhibition in assay [1] was found to be 1.09%; in assay [2], 1.3%; in assay [3] it was 4.66%; in assay [4], 2.02%; in assay [5], 3.5%; in assay [6], 0.34%. Also, the inhibition in assay [7] is 4.29%; in [8], -3.83%; in assay [9] it was -3.99%; in [10] it was 3.7%.
As to `COc1ccc(Nc2ncc(-c3ccccc3)o2)cc1OC`, the inhibition in assay [1] is 1.3%; in assay [2], 3.96%; in [3], 31.4%; in [4], 6.85%; in assay [5], 23.6%; in [6] it was 76.6%. Further, the inhibition in assay [7] was determined as 89.4%; in assay [8] it was 15.2%; in assay [9] it was 5.03%; in assay [10], 0.14%.
On to `O=C(Nc1n[nH]c2nnc(-c3cccnc3)cc12)C1CC1`, for which the inhibition in assay [1] is -0.33%; in assay [2], 2.57%; in assay [3], 2.95%; in [4], 0.7%; in [5], 0.07%; in assay [6], -0.64%. For the same compound, the inhibition in [7] is 1.54%; in assay [8] it was 0.49%; in [9], 2.04%; in [10] it was -0.64%.
For `N#Cc1cccc(Nc2ncc(-c3ccccc3)o2)c1`, the inhibition was found to be 3.3% in assay [1]; 5.47% in [2]; 13.5% in [3]; 2.46% in [4]; 9.52% in assay [5]; 12% in assay [6]. Besides, the inhibition was 61.8% in assay [7], 3.75% in assay [8], -1.92% in [9] and 1.76% in [10].
For `COc1cc(N2CCN(C(C)C)CC2)ccc1Nc1nc(Nc2cccc3ncccc23)c2cc[nH]c2n1`, the inhibition in assay [1] was 0.41%; in assay [2] it was -0.04%; in [3], 3.16%; in assay [4] it was 1.51%; in assay [5], 0.56%; in [6] it was 0.08%. Also, the inhibition in [7] is 1.34%; in assay [8] it was 1.05%; in [9], 2.42%; in [10], -2.4%.
